{
  "source": "PubChem BioAssay AID504652",
  "about": "(National Center for Advancing Translational Sciences (NCATS), 2011)",
  "note": "About 11,000 (3.1%) of roughly 360,000 compounds were called active. This excerpt belongs to a sample that is enriched for actives. A number with no mark means an inactive call. No stated cut-off is given here; in the data, active means activity change below about -30%; inactive means the rest.",
  "data": [
    {"biological_target": "D(1A) dopamine receptor (Homo sapiens) (UniProt P21728)", "sequence (P21728 whole entry, looked up)": "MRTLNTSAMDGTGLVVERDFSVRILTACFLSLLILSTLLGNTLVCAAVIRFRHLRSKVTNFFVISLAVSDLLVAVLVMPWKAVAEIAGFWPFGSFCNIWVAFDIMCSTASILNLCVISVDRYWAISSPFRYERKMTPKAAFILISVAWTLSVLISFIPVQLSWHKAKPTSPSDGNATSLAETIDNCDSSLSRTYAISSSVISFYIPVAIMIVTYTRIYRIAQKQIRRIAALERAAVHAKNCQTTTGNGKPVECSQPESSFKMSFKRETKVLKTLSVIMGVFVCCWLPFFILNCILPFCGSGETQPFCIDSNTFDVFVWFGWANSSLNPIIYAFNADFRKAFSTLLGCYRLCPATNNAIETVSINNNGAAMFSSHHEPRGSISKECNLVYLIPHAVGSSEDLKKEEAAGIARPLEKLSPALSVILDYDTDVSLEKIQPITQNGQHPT", "assay": "Antagonist of Human D 1 Dopamine Receptor: qHTS; further: on the % scale 0 is the no-effect control and ±100 the full control effect", "settings": "HEK293 TREx D1 cells, calcium flux, dopamine EC80; at 10 µM; stronger effect = lower value", "source_text": "Dopamine receptors (DARs) are involved in the etiology and/or therapy of a number of neuropsychiatric and endocrine disorders. For instance, all receptor-based antiparkinsonian drugs work via stimulating the […] DAR subtype whereas all FDA-approved antipsychotic agents are antagonists of this receptor. […] There are three different types of allosteric modulators that we are seeking, two of which will stimulate or augment receptor signaling, allosteric agonists and potentiators, while the third, allosteric antagonists, will attenuate receptor signaling. The present primary screening assay measures compound antagonism after an EC80 addition of dopamine by tracking calcium flux in a […], inducible Hek293 Trex D1 cell line. NIH Chemical Genomics Center [NCGC] NIH Molecular Libraries Probe Centers Network [MLPCN] MLPCN Grant: NS064831-01 Assay Submitter (PI): David Sibley\nFreshly passaged cells are plated in 1536 well black, clear bottom plates at a density of 4000 cells/well in 3 ul of complete media containing 1x tetracycline inducer. After an overnight incubation at 30 C in 5% CO2, cells are loaded with 2 ul of the no wash Calcium Assay Kit (ABD Bioquest) and incubated at room temperature for 30 to 90 minutes. Agonist read: A 10 cycle (1 second/cycle) baseline measurement is taken and then the FDSS online 1536 pintool delivers 23 nl of compound library (as well as dopamine controls) to the plate. The plate is measured for kinetically at 1 cycle/sec for 180 seconds. Following the 180 second read, 1 ul of an EC80 (negative modulation assay) is delivered by an onboard pipette head. Measurements are taken kinetically for an additional 180 seconds.", "values": [
      {"compound": "Cc1ccc(C(=O)Nc2ccc(C(=O)O)cc2)cc1S(=O)(=O)Nc1ccccc1", "activity change, negative = inhibition": "1%"},
      {"compound": "O=C(O)/C=C/C(=O)NNc1ccc([N+](=O)[O-])cc1", "activity change, negative = inhibition": "4.19%"},
      {"compound": "Cc1cc(Cl)ccc1NC(=O)Cc1ccc(NC(=O)N2CCCCc3ccccc32)cc1", "activity change, negative = inhibition": "-3.59%"},
      {"compound": "CC(C)Sc1oc(-c2cccs2)nc1S(=O)(=O)c1ccc(Cl)cc1", "activity change, negative = inhibition": "14.3%"},
      {"compound": "CC[C@@]12C(=O)N(c3ccccc3)C(=O)N1[C@H](c1ccc(Br)cc1)[C@@H]1C(=O)N(C(C)(C)C)C(=O)[C@@H]12", "activity change, negative = inhibition": "-1.44%"},
      {"compound": "COc1cc(OC)c(N2CC(C(=O)Nc3cc(Cl)ccc3N3CCOCC3)CC2=O)cc1Cl", "note": "(centres undefined)", "activity change, negative = inhibition": "-18.4%"},
      {"compound": "Cc1cc(C)cc(NC(=O)Cn2nc(N3CCN(c4ccccc4)CC3)ccc2=O)c1", "activity change, negative = inhibition": "25.5%"},
      {"compound": "COc1cc(OC)c(-n2c(C)cc(C=O)c2C)cc1Cl", "activity change, negative = inhibition": "14.6%"},
      {"compound": "COc1cccc(CNC(=O)C2CCC(CNS(=O)(=O)c3cccs3)CC2)c1", "note": "(centres undefined)", "activity change, negative = inhibition": "-1.65%"},
      {"compound": "O=C1OC(OC(=O)c2ccccc2Br)C(N2CCOCC2)=C1Cl", "note": "(centres undefined)", "activity change, negative = inhibition": "6.42%"},
      {"compound": "Cc1ccc(-n2ncc3c(NCCCn4ccnc4)ncnc32)cc1Cl", "activity change, negative = inhibition": "-30.7% (active)"},
      {"compound": "COc1cc2ccccc2cc1C(=O)Nc1cccc(-c2nc3ccccc3o2)c1", "activity change, negative = inhibition": "-19.2%"},
      {"compound": "Oc1c(Cl)cc(Cl)c(Cl)c1Cc1c(O)c(Cl)cc(Cl)c1Cl", "activity change, negative = inhibition": "-41.7% (active)"},
      {"compound": "COc1cc(OC)cc(C(=O)Nc2c(C(=O)Nc3ccc(F)cc3)oc3ccccc23)c1", "activity change, negative = inhibition": "-9.05%"},
      {"compound": "COc1ccc(C2(Nc3cccc(F)c3)C(=O)c3ccccc3C2=O)cc1", "activity change, negative = inhibition": "-16%"},
      {"compound": "COc1ccc(CCNC(=O)c2ccc3c(c2)sc2nc(-c4ccc(C)cc4)cn23)cc1OC", "activity change, negative = inhibition": "-5.29%"},
      {"compound": "O=C(Nc1ccc(Br)cc1)c1ccc(Br)c(S(=O)(=O)NCc2ccccc2)c1", "activity change, negative = inhibition": "-21.6%"},
      {"compound": "CCS(=O)(=O)c1nc(S(=O)(=O)c2ccc(C)cc2)c(NCc2ccc(Cl)cc2)s1", "activity change, negative = inhibition": "-4.62%"},
      {"compound": "CCOC(=O)N1CCN(CC(=O)c2ccc3c(c2)CCN3)CC1", "activity change, negative = inhibition": "-32.2% (active)"},
      {"compound": "COc1ccccc1C(=O)NCCn1cc(SCc2ccccc2Cl)c2ccccc21", "activity change, negative = inhibition": "-10.4%"},
      {"compound": "CC1CCc2noc(NC(=O)c3ccc([N+](=O)[O-])cc3)c2C1", "note": "(centres undefined)", "activity change, negative = inhibition": "-19.9%"},
      {"compound": "O=C1NC(c2ccccc2)Oc2ccccc21", "note": "(centres undefined)", "activity change, negative = inhibition": "3.6%"},
      {"compound": "O=C(CC(O)(C(F)(F)F)C(F)(F)F)Nc1ccc(Cl)c(Cl)c1", "activity change, negative = inhibition": "-45.8% (active)"},
      {"compound": "Cc1ccc(NC(=O)Cn2nnc3sc4c(c3c2=O)CCC(C)C4)cc1", "note": "(centres undefined)", "activity change, negative = inhibition": "-17.2%"},
      {"compound": "CCN1CCN(Cc2c(O)ccc3oc(C)c(C(=O)Nc4ccc(C)cc4C)c23)CC1", "activity change, negative = inhibition": "7.06%"},
      {"compound": "CC(=O)c1sc(N2C(=O)c3oc4ccccc4c(=O)c3C2c2ccc(C)cc2)nc1C", "note": "(centres undefined)", "activity change, negative = inhibition": "1.92%"},
      {"compound": "CC(C)Oc1ccc(NC(=O)c2cc3ccccc3o2)cc1", "activity change, negative = inhibition": "-61.7% (active)"},
      {"compound": "COc1cccc(CN2CCc3nc(SCC(=O)Nc4ccccc4)[nH]c(=O)c3C2)c1", "activity change, negative = inhibition": "3.64%"},
      {"compound": "CN(C)c1ccc(NC(=O)CSc2nc(-c3ccco3)cc(C(F)(F)F)n2)cc1", "activity change, negative = inhibition": "-4.62%"},
      {"compound": "N/C(=N\\OC(=O)Nc1ccccc1)c1ccno1", "activity change, negative = inhibition": "-30.9% (active)"},
      {"compound": "COc1cccc2[nH]c(C(=O)NCCc3ccccc3)cc12", "activity change, negative = inhibition": "-6.46%"},
      {"compound": "COc1ccc(CNC(=O)Cn2nnc(-c3ccccc3F)n2)cc1", "activity change, negative = inhibition": "7.31%"},
      {"compound": "CCCCc1nn2c(=O)cc(COC(=O)c3cccc(NC(=O)COc4ccccc4)c3)nc2s1", "activity change, negative = inhibition": "-12.5%"},
      {"compound": "Cc1csc2nc(COC(=O)c3ccc(NC(=O)COc4ccccc4F)cc3)cc(=O)n12", "activity change, negative = inhibition": "-26.3%"},
      {"compound": "CC(=O)Cn1cnc2c(cnn2-c2ccccc2)c1=O", "activity change, negative = inhibition": "-39.3% (active)"},
      {"compound": "Cc1ccc(C)c(S(=O)(=O)N2CCN(C(=O)Nc3ccccc3)CC2)c1", "activity change, negative = inhibition": "-15%"},
      {"compound": "COc1ccc(OCC(=O)OCCN(C)C)cc1", "activity change, negative = inhibition": "-9.23%"},
      {"compound": "Cn1cc(S(=O)(=O)Nc2ccc(Cl)cc2Cl)c(=O)n(C)c1=O", "activity change, negative = inhibition": "1.88%"},
      {"compound": "CC(=O)c1ccc(N2CCN(C3C(=O)c4ccccc4N3C(C)=O)CC2)cc1", "note": "(centres undefined)", "activity change, negative = inhibition": "3.13%"},
      {"compound": "CCOc1cc(/C=N/O)ccc1OCc1ccccc1F", "activity change, negative = inhibition": "0.806%"},
      {"compound": "CSc1ccc(CCNC(=O)C2CCN(c3nnc(-n4cccc4)s3)CC2)cc1", "activity change, negative = inhibition": "11.1%"},
      {"compound": "Cc1ccc(NC(=O)CN2C(=O)C(c3ccc(F)cc3)=NC23CCCCCC3)c(C)c1", "activity change, negative = inhibition": "2.24%"},
      {"compound": "CC(C)(C)n1nc2c(c1NC(=O)c1cc3ccccc3o1)CSC2", "activity change, negative = inhibition": "6.7%"},
      {"compound": "Cc1ccc(N2CC(C(=O)Nc3ccc(N(C)C)cc3)CC2=O)cc1Cl", "note": "(centres undefined)", "activity change, negative = inhibition": "2.7%"},
      {"compound": "COc1ccc(C(=O)OCC(=O)Nc2ccc3[nH]c(=O)[nH]c3c2)c(OC)c1OC", "activity change, negative = inhibition": "-37.4% (active)"},
      {"compound": "O=C(Nc1ccccc1)c1nnsc1S(=O)(=O)c1ccc(Cl)cc1", "activity change, negative = inhibition": "-31.4% (active)"},
      {"compound": "CC(C)OCCCn1c(SCC(=O)c2ccccc2)nc2c(sc3ccccc32)c1=O", "activity change, negative = inhibition": "4.36%"},
      {"compound": "COc1cccc(C(=O)NC2CCN(C#N)CC2)c1", "activity change, negative = inhibition": "4.13%"},
      {"compound": "O=C(Cn1ncc2c3ccccc3n(Cc3ccccc3)c2c1=O)NC1CCCCCC1", "activity change, negative = inhibition": "-8.69%"},
      {"compound": "Cc1ccc(S(=O)(=O)N(CC(=O)NCc2ccco2)c2ccccc2C)cc1", "activity change, negative = inhibition": "-44.4% (active)"},
      {"compound": "COc1ccc(N2CCN(CCCNC(=O)C3CCN(S(=O)(=O)N4CCOCC4)CC3)CC2)cc1", "activity change, negative = inhibition": "5.25%"},
      {"compound": "Cc1ccsc1C1C(C#N)=C(N)OC2=C1C(=O)CC(C)C2", "note": "(centres undefined)", "activity change, negative = inhibition": "-22.6%"},
      {"compound": "Cc1ccc(Nc2c(-c3ccc(N(C)C)cc3)nc3nc[nH]n23)cc1", "activity change, negative = inhibition": "1.41%"},
      {"compound": "N#Cc1c(NC(=O)C2CCCO2)sc2c1CCCCC2", "note": "(centres undefined)", "activity change, negative = inhibition": "-19.1%"}
    ]}
  ]
}
